D2 PAM-1: Beta-Arrestin HTS for Positive Allosteric Modulators of the Human D2 Dopamine Receptor: Potentiators; D(2) dopamine receptor (Homo sapiens), P14416; AID 624464, 2012; DiscoveRx D2 beta-arrestin cells, luminescence, 90 min; 100% = 57 uM dopamine signal; 0.23% of 360,000 active; potentiation, % (test concentration not listed); in the data active = potentiation above about 50%
Target sequence (P14416 whole entry, looked up): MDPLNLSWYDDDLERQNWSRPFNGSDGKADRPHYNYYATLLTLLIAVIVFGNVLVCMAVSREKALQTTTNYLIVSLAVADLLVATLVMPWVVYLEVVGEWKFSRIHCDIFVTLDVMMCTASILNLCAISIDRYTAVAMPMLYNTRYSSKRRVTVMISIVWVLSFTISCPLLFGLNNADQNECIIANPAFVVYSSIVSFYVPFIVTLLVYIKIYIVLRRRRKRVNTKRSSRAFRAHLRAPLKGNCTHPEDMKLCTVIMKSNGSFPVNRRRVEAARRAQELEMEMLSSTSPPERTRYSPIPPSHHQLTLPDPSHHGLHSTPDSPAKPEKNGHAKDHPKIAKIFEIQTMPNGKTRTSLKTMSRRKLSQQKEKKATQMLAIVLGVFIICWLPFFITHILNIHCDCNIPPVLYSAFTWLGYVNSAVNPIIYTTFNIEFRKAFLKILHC
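PathHunter beta-arrestin assay in DiscoveRx D2 cells. Compounds were added with an EC20 of dopamine (50 nM final) for 90 min at 37 deg C. Luminescence was read 1 h after detection reagent, with 57 uM dopamine as the EC100 control.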
D2 ag-1: HTS Assay for Allosteric Agonists of the Human D2 Dopamine Receptor: Primary Screen for Agonists; activation, % at 2 µM; HEK293 T-REx D2 cells, calcium flux agonist mode; 0.53% of 340,000 active; AID 485358, 2010; D(2) dopamine receptor (Homo sapiens), P14416;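 active = activation over 3 SD above normal in the single-dose calcium agonist read, cut at about 30% in these data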; note: 0% is about no effect
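HEK293 Trex D2 cells, tetracycline-induced, o/n 30 C 5% CO2; no-wash Ca dye, RT 30–90 min; 10-cycle baseline, 23 nl cpd added, kinetic Ca read 180 s; agonist hits = positive Ca response.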
D2 antag: HTS Assay for Allosteric Antagonists of the Human D2 Dopamine Receptor: Primary Screen for Antagonists; HEK293 TREx D2 cells, calcium flux, dopamine EC80; inhibition, % at 10 µM; AID 485344, 2010; D(2) dopamine receptor (Homo sapiens), P14416; 2% of 340,000 active; in the data active = inhibition above about 30%; inactive = below that, where a call was filed; note: 0% is about no effect
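HEK293 T-REx D2 cells, tet-induced, calcium dye no-wash. Cpd pintool add, 180 s kinetic, then EC80 DA, 180 s kinetic. Ca flux read.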
D2 ag-2: Beta-Arrestin HTS for Positive Allosteric Modulators of the Human D2 Dopamine Receptor: Agonists | D(2) dopamine receptor (Homo sapiens), P14416 | DiscoveRx PathHunter D2 beta-arrestin, luminescence, 90 min; 100% = 57 uM dopamine signal | activation, % (no concentration beside the values) | 0.084% of 360,000 active; in the data active = activation above about 40%
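DiscoveRx PathHunter D2 beta-arrestin cells (2,100/well) attached overnight, then compound-stimulated 90 min at 37 C in HBSS/10 mM HEPES/0.1% Tween-20 buffer; beta-galactosidase complementation read by luminescence after 1 h at ambient temperature. Dopamine 57 uM final (EC100) as control.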
D2 PAM-2: HTS Assay for Positive Allosteric Modulators of the Human D2 Dopamine Receptor: Primary Screen for Potentiators | D(2) dopamine receptor (Homo sapiens), P14416 | HEK293 T-REx D2, calcium flux, EC20 dopamine potentiation | potentiation, % at 10 µM | 0.34% of 340,000 active;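 active = potentiation over 3 SD above the plate norm, cut at about 30% in these data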; note: 0% is about no effect
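Using a no-wash calcium dye in inducible, force-coupled HEK293 Trex cells expressing D2, we tracked fluorescence each second for 180 s after compound, then for 180 s after EC20 dopamine to detect augmented signalling.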
Numbers without * were called inactive; ? = inconclusive; · = not tested or not shown. Shown are actives, neighbours in structure and some others; about 2.4% of the full set was active somewhere.

SMILES	D2 PAM-1	D2 ag-1	D2 antag	D2 ag-2	D2 PAM-2
O=C(NC1CCCCC1)c1ccc2c(c1)OCCO2	2.1	-1.1	4.7	2.1	0.0
Cn1c(=O)c2sccc2n2c(CCCC(=O)Nc3ccc(Oc4ccc(Cl)cc4)cc3)nnc12	·	0.4	·	·	-6.0
Cn1nnnc1Sc1ccc([N+](=O)[O-])cc1Cl	19.1	1.3	-17.8	7.2	2.1
O[Si](CCCN1CCCCC1)(c1ccc(F)cc1)C1CCCCC1 (stereo unspecified)	-26.0	1.2	124.3*	-3.3	-27.5
CCN(CC(=O)Nc1cc(Cl)ccc1C)C(=O)C1CC(=O)N(Cc2ccccc2)C1 (stereo unspecified)	-13.0	0.1	7.5	3.2	-24.8
CC1CN(CCOc2ccc([N+](=O)[O-])cc2)CC(C)O1 (stereo unspecified)	-10.7	-1.0	-6.6	-1.3	5.0
O=C(Nc1ccc(-n2nncc2-c2ccco2)cc1)c1cccc(F)c1	-13.4	0.2	42.0*	-2.2	-2.8
CCCCCCSc1ccc(-c2nc3ccc(C)cn3c2NCc2ccccc2)cc1OC	-7.2	0.6	1.7	-9.1	-4.6
O=C(CCCN1CC=C(n2c(=O)[nH]c3ccccc32)CC1)c1ccc(F)cc1	-33.4	0.8	81.3*	-3.2	-22.8
COc1ccc(CC(C)N2CCN(c3cccc(C(F)(F)F)c3)CC2)cc1OC (stereo unspecified)	-19.2	1.2	74.3*	5.6	-16.3
COc1ccccc1Cn1ccn(Cc2ccc(C)cc2)c(=O)c1=O	·	0.8	·	·	-8.9
O=[N+]([O-])c1cc(-c2ccc(/C=N/c3nc4ccccn4c3-c3ccco3)o2)ccc1Cl	70.4*	0.1	10.3	8.5	4.4
O=C1C2CCCCN2C(=O)N1CCN1CCN(c2cccc(Cl)c2)CC1 (stereo unspecified)	-10.0	·	·	1.7	·
COc1ccccc1CNC(=O)c1cnc2sc(N3CCCCCC3)nn2c1=O	·	0.0	·	·	-3.2
CCCCN(C)CCNC(=O)c1nn(-c2ccc(OC)cc2)c(=O)c2c1c1ccccc1n2C	-20.2	0.1	34.1*	-10.4	-17.5
CCOC(=O)N1CCN(S(=O)(=O)CCNC(=O)c2ccc(OC)cc2)CC1	2.5	-0.2	34.1*	-5.0	-8.1
CC(=O)c1ccc(NC(=O)CCc2c(C)nn(-c3ccc4nncn4n3)c2C)cc1	·	·	·	·	-0.9
Cc1nn(-c2ccc(F)cc2)c(-n2cccc2)c1C(=O)NCCCN1CCN(c2ccccc2F)CC1	·	22.4	·	·	-22.9
CCOc1cc(CN2CCN(CCOCCO)CC2)ccc1OC	-7.5	-0.1	-5.3	-1.8	1.9
O=C(C[n+]1ccc2ccccc2c1)Nc1cc(C(F)(F)F)ccc1Cl	-33.5	0.7	53.7*	-1.3	-21.3
COc1ccc(N2CCN(C3C(=O)c4ccccc4N3C(C)=O)CC2)cc1 (stereo unspecified)	·	-0.3	·	·	·
COC(=O)c1ccc(/C=N\NC(=O)CC(=O)NCCc2ccccc2)cc1	-3.5	0.1	-13.5	-3.0	-7.7
COc1ccc(NC(=O)Cn2c(=O)oc3cc(S(=O)(=O)NC4CCCC4)ccc32)cc1OC	·	0.0	·	·	-11.4
O=C(NCc1ccc(F)cc1)c1ccc2c(=O)n3c(nc2c1)CCCCC3	-0.4	-0.6	-4.1	-0.7	-0.9
CCc1cccc(CC)c1NC(=O)c1ccccc1	-3.3	-1.1	20.7	-3.5	5.2
SMILES	D2 PAM-1	D2 ag-1	D2 antag	D2 ag-2	D2 PAM-2
COc1ccc(CC(=O)NNC(=O)c2cc(C)oc2C)cc1OC	-33.0	0.9	32.0*	-5.8	-4.5
Cc1ccc(NC(=O)Cn2c3ccc(F)cc3c3nc4n(c(=O)c32)CCS4)cc1F	-3.2	1.5	-3.5	-6.5	35.1*
CCOC(=O)c1c(C)oc2nc(C)nc(N3CCN(c4cccc(C)c4C)CC3)c12	·	-1.3	·	·	-3.8
Cc1ccc(NC(=O)C2C3C=CC4(O3)C2C(=O)N(CCN2CCOCC2)C4C(=O)NC2CCCCC2)cc1C (stereo unspecified)	-4.9	0.4	0.7	-1.9	0.9
CN(Cc1ccccc1)S(=O)(=O)c1ccc(-c2cnc(C3CC3)o2)cc1	·	1.6	·	·	-5.5
C[C@@H]1NC(=O)c2cc([N+](=O)[O-])cc(I)c2OCC[C@@H](C(N)=O)NC(=O)[C@H](CCCCN)NC1=O	-7.3	0.0	-1.5	-1.3	5.9
O=C(CCn1c(=O)sc2ccccc21)NCc1ccco1	-23.4	0.3	41.8*	-9.5	-16.8
N=C1/C(=C\c2coc3ccccc3c2=O)C(=O)N=C2SC=CN12	-18.8	116.6*	-0.3	-5.1	-3.7
Brc1cc2c(cc1C1Nc3ccccc3C3C=CCC31)OCO2 (stereo unspecified)	-3.7	0.0	6.0	-0.1	-2.3
Cc1c(Cl)cccc1NC(=O)CSc1nc(=O)[nH]c2c1CCCC2	·	0.3	·	·	3.4
CC(/C=N/NC(=O)c1ccncc1)=C\c1ccccc1	9.4	-0.2	-4.8	-0.9	-16.9
CC1OC(O[C@H]2CC[C@]3(C)C4C=C[C@]56OC[C@@]7(CC[C@@H](C)[C@H](C)C75)[C@H](O)C[C@@]6(C)[C@]4(C)CC[C@H]3C2(C)C)C(OC2OC(CO)C(O)C(O)C2OC2OCC(O)C(O)C2O)C(O)C1O (stereo partly specified)	·	43.0*	35.1*	·	-14.1
CC(C)C(=O)n1nc(-c2cccnc2)nc1NCc1ccc(F)cc1	-3.3	-0.4	-1.3	1.6	45.8*
N#Cc1cccc(NC(=O)COC(=O)CCc2ccc(S(=O)(=O)N3CCOCC3)cc2)c1	3.5	-0.1	34.4*	-2.8	5.7
O=C(NCCc1ccccc1)C1COc2ccccc2O1 (stereo unspecified)	-7.7	0.4	-4.6	2.3	-3.6
CCOC(=O)C1CCCN(C(=O)c2ccccc2SCCOC)C1 (stereo unspecified)	-1.3	0.2	30.3*	3.0	-0.5
CC1(C)CC(=O)c2cc(OCC(=O)NCCCN3CCN(c4ccccc4F)CC3)ccc2O1	3.7	77.8*	81.8*	?	-25.3
COc1cc(C(CC(=O)N2CCCC2)c2c(OC)cc(OC)c3ccc(=O)oc23)cc(OC)c1OC (stereo unspecified)	-9.4	-0.3	-0.7	-0.2	11.4
N#C/C(=C/c1ccc(N2CCCCC2)o1)C(=O)Nc1ccc2ccccc2c1	-17.2	105.5*	47.0*	-9.1	-14.8
CCc1c(C)nc(SCc2nc(-c3ccccc3C)no2)[nH]c1=O	·	0.4	·	·	10.2
CN1/C(=C\C(=O)C(F)F)C(C)(C)c2ccccc21	-12.1	-0.2	46.7*	1.0	-3.7
COc1ccc(C(=O)NCc2ccccc2CN2CCCC2)cc1S(=O)(=O)N1CCOCC1	-16.8	0.3	45.2*	-6.7	-23.1

Screening data from PubChem BioAssay.
